Data on 40 molecules can be found in PubChem BioAssay (Tox21).

Inconclusive results are not listed. Where a call stands in place of a potency, no number is given. Calls of active or inactive are those of the source. Calls follow the shape of the dose curve; as a rule, active = well fitted inhibition curve with a large enough effect in the signal ratio in the repeat runs (not every such curve was filed as active); inconclusive = weak or mixed curves; inactive = flat fitted curve, though single readings scatter; the % refers to the signal ratio.

Chain of Progesterone receptor (Homo sapiens) (P06401 whole entry, looked up): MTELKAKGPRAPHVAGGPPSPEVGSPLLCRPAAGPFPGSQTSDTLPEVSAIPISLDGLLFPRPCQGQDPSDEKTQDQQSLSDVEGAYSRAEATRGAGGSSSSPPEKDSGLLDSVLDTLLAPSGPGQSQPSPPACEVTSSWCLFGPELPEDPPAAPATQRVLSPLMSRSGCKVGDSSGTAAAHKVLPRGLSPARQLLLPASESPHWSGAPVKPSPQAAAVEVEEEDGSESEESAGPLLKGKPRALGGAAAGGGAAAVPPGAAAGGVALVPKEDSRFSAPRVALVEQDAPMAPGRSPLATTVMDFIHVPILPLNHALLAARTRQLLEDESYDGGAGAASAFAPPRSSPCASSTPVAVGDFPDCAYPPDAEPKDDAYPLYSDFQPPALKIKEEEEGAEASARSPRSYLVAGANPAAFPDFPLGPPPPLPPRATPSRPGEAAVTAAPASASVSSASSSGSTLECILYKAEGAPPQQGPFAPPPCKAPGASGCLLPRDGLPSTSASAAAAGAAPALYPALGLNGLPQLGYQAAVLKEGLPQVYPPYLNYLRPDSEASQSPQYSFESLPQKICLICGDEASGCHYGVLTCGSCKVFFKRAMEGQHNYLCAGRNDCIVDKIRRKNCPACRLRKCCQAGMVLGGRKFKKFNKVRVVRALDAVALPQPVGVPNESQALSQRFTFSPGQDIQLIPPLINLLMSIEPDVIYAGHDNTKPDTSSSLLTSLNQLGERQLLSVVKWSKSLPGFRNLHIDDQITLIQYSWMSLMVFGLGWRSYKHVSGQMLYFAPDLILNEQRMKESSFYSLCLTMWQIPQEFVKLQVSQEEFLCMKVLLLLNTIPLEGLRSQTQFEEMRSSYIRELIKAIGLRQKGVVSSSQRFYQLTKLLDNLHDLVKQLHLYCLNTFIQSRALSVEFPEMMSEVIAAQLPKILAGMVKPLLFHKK

For the test, the target named is Progesterone receptor (Homo sapiens) (UniProt P06401). Kind of test: qHTS assay to identify small molecule antagonists of the progesterone receptor (PR) signaling pathway (AID 1346795). To be noted: PR-UAS-bla HEK293T, beta-lactamase FRET ratio, 16 h; series mostly up to 92.4 µM. From the text:
National Center for Advancing Translational Sciences [NCATS]
NIH Chemical Genomics Center [NCGC]
U.S. Environmental Protection Agency [EPA]
National Institutes of Environmental Health Sciences [NIEHS]
National Toxicology Program [NTP]
U.S. Food and Drug Administration [FDA]
Progesterone receptor (PR), a nuclear hormone receptor, plays an important role in development, metabolic homeostasis and reproduction. […] Endocrine disrupting chemicals (EDCs) and their interactions with steroid hormone receptors like PR causes disruption of normal endocrine function. To identify the compounds that inhibit PR signaling, a PR-UAS-bla GripTite cell line i.e. PR-UAS-bla HEK293T (Invitrogen, Carlsbad, CA, USA) containing a beta-lactamase reporter gene under the control of an Upstream Activator Sequence (UAS) was used to screen Tox21 10K compound library.
Tox21 Assay Protocol Summary:
PR-UAS-bla HEK293T cells were dispensed at 3,000 cells/4 uL of assay medium containing 2% charcoal stripped FBS per well into black wall/clear-bottom 1536-well plates using a Multidrop Combi (ThermoFisher Scientific, Waltham, MA) dispenser. After the assay plates were incubated at a 37C and 5% CO2 for 6 hr, 23 nL of compounds dissolved in DMSO, positive controls or DMSO only was transferred to the assay plate by a Pintool station (Kalypsys, San Diego, CA), followed by addition of 1 uL (1nM as final concentration) of Promegestone (R5020) in assay medium using a BioRAPTR FRD (Flying Reagent Dispenser, Aurora Discovery, San Diego, CA). The plates were incubated at 37C and 5% CO2 for 16 hr. Then 1 uL of LiveBLAzer B/G FRET substrate was added using a FRD. After the plates were incubated at room temperature for 2 hours, fluorescence intensity was measured by an Envision plate reader (PerkinElmer, Shelton, CT).
For the molecule `O=C(O)CNC(=O)CNC(=O)CNC(=O)CSC(=O)c1ccccc1`, the Potency entry is “inactive”.

`CCCSSCCC`: the Potency result is “inactive”.

Take `O=[N+]([O-])c1c(Cl)cc(Cl)cc1Cl`: the Potency entry was “inactive”.

For `O=C(O)c1cc2ccccc2nc1C(=O)O`, the Potency entry is “inactive”.

As to `C=CCCCC`, the Potency result was “inactive”.

Take `CC(CO)(CO)CO`: the Potency entry was “inactive”.

With `CNCCS(=O)(=O)O`, the Potency result was “inactive”.

As to `CC(Oc1cc(Cl)ccc1Cl)C(=O)O` (stereo not given), the Potency result was “inactive”.

Regarding `C=CC(=O)CCCCC`, the Potency result was “inactive”.

As for `CCOC(CN1CCN(CC(C)C(=O)c2ccccc2)CC1)c1ccccc1` (stereo not given), the activity change, negative = inhibition was 8.35% [at 18.9 µM] (inactive).

On to `C=CCN1C[C@H](C(=O)N(CCCN(C)C)C(=O)NCC)C[C@@H]2c3cccc4[nH]cc(c34)C[C@H]21`, for which the Potency result was “inactive”.

On to `CC1(C)[C@H]2CC[C@](C)(C2)[C@H]1O`, for which the Potency result was “inactive”.

As for `Cc1c(Cl)cccc1Cl`, the Potency entry is “inactive”.

Consider `C=C(C)[C@@H]1CC=C(C)CC1`, for which the Potency result was “inactive”.

Consider `C=CCOC(=O)CCCCCC`, for which the Potency entry was “inactive”.

In the case of `CC(C)=CCC/C(C)=C/COC=O`, the Potency result was “inactive”.

Turning to `O=C1c2ccccc2C(=O)c2cc(Cl)ccc21`, the activity change, negative = inhibition is 1.29% [at 8.39 µM] (inactive).

Regarding `C/C=C(\C)C(C)=O`, the Potency result was “inactive”.

On to `COC(=O)CCCCC(CCSS/C(CCO)=C(\C)N(C=O)Cc1cnc(C)nc1N)SC(C)=O` (stereo not given), for which the Potency result is “inactive”.

On to `N[C@@H](Cc1ccc(O)cc1)C(=O)O`, for which the activity change, negative = inhibition is 7.58% [at 8.39 µM] (inactive).

For the molecule `COc1c2occc2c(OC)c2c(=O)cc(C)oc12`, the Potency result is “inactive”.

Turning to `CCC(C)C(C)=O` (stereo not given), the Potency entry is “inactive”.

As to `CCCCCCCCCCOC(C)=O`, the Potency result was “inactive”.

With `COC(=O)c1ccccc1C(=O)O`, the Potency result is “inactive”.

On to `COCCc1ccccn1`, for which the Potency result is “inactive”.

`C#CCN[C@@H]1CCc2ccccc21`: the Potency entry is “inactive”.

Regarding `CC(C)NCC(O)c1ccc2ccccc2c1` (stereo not given), the Potency entry was “inactive”.

Turning to `CN(C)CCCO[C@@H]1[C@H]2OC(C)(C)O[C@H]2O[C@@H]1C(O)CO` (stereo not given in full), the Potency entry was “inactive”.

As for `N[C@@H](CSCCCO)C(=O)O`, the activity change, negative = inhibition was 8.75% [at 18.9 µM] (inactive).

With `O=C(CCCCC(=O)Nc1c(I)cc(I)c(C(=O)O)c1I)Nc1c(I)cc(I)c(C(=O)O)c1I`, the Potency result is “inactive”.

Take `COC(=O)c1cc(Cl)cc(Cl)c1`: the Potency result is “inactive”.

For `CC1(C)O[C@H]2CC(=O)OC[C@]23[C@H]2CC[C@@]4(C)[C@H](c5ccoc5)OC(=O)[C@H]5O[C@]54[C@]2(C)C(=O)C[C@@H]13`, the Potency result is “inactive”.

On to `C/C(=C1\CCOC(=O)S1)N(C=O)Cc1cnc(C)nc1N`, for which the Potency result was “inactive”.

Take `N#Cc1ccccc1O`: the Potency result was “inactive”.

Consider `CC(C)NC(=O)c1ccc(C=O)cc1`, for which the Potency entry is “inactive”.

Consider `CCC/C=C(\C=O)CC`, for which the Potency result was “inactive”.

For the molecule `CCCCC1CCC(O)CC1` (stereo not given), the Potency entry was “inactive”.

For `CC(C)(C)NC[C@H](O)COc1cccc2c1CCCC2=O`, the Potency result is “inactive”.

For the molecule `C=C(C)[C@@H]1CC=C(C)C(=O)C1`, the Potency entry is “inactive”.

Regarding `Cc1ncc([N+](=O)[O-])n1CC(C)O` (stereo not given), the Potency result is “inactive”.
